# From paper PMC5540273 (PLoS ONE, 2017)
# System: SRPK3
# Conditions: concentration: 1 μM, replicates: in singlicate; n = 1
# 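Also: KINOMEscan kinase panel screen.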
row,Structure (SMILES),%Inh
1,O=C(Nc1cccc(-c2nn3ccccc3c2-c2ccnc(Nc3cccc(C(F)(F)F)c3)n2)c1)c1c(F)cccc1F [GSK292658],17%
2,COC(=O)Nc1nc2ccc(Oc3ccc(NC(=O)Nc4cc(C(F)(F)F)ccc4F)cc3)cc2n1C.Cl [GW692089],5%
3,Fc1ccc(-c2ncn(C3CCNCC3)c2-c2ccnc(Oc3ccc(-c4ccccc4)cc3)n2)cc1 [SB-245391],5%
4,COc1cc(Nc2nccc(-c3c(-c4cccc(NC(=O)c5c(F)cccc5F)c4)nn4ccccc34)n2)cc(OC)c1OC [GSK323521],30%
5,O=C(Nc1cccc(-c2nn3ccccc3c2-c2ccnc(Nc3cccc(F)c3)n2)c1)c1c(F)ccc(F)c1Cl [GSK357952],0%

# System: STK16
# Conditions: concentration: 1 μM, replicates: in singlicate; n = 1
row,Structure (SMILES),%Inh
1,CCn1c(-c2nonc2N)nc2c(C#CC(C)(C)O)nc(OC[C@H](N)c3ccccc3)cc21 [GSK943949],9%
2,Cc1cccc(NC(=O)Nc2ccc(Oc3ncnc4ccn(C)c34)cc2)c1,0%
3,O=C(Nc1cccc(Oc2ccc3nc(NC(=O)C4CC4)cn3n2)c1)c1ccccc1C(F)(F)F,17%
4,O=C(Nc1ccccc1F)NC1CCN(c2ccnc(Nc3ccc(F)cc3)n2)CC1 [GSK1379800],16%
5,NCCCC(NC(=O)c1cc(Br)c(-c2ccnc3[nH]ccc23)s1)c1ccccc1.O=C(O)C(F)(F)F.O=C(O)C(F)(F)F (stereo not drawn) [GSK1287544],60%
6,COc1cccc(C(=O)Nc2cccc(Oc3ccc4nc(NC(=O)C5CC5)cn4n3)c2)c1,0%
7,COC(=O)Nc1nc2cc(Oc3ccc(NC(=O)Nc4cc(C(F)(F)F)ccc4F)cn3)ccc2[nH]1.Cl.Cl [GW681170],17%
8,Cc1ccc(C(=O)Nc2ccc(Nc3ccnc4cc(-c5nccs5)ccc34)cc2O)cc1.Cl [GW494702],0%
9,CCc1ccc(-c2ccc3c(c2)-c2c(cnn2C)S(=O)(=O)N3C)cc1,0%
10,CN(C)S(=O)(=O)c1cc(-c2ccc3nccc(-c4cccc(S(N)(=O)=O)c4)c3c2)cnc1N [GSK1669921],45%
11,COc1cccc(NC(=O)NC2CCN(c3ccnc(Nc4cc(OC)c(OC)c(OC)c4)n3)C2)c1 (stereo not drawn) [GSK1379763],77%
12,O=c1[nH]cc(-c2ccc(N3CCOCC3)cc2)c2sc(-c3cn[nH]c3)cc12 [GSK2276055],35%
13,COc1cc(Nc2nccc(N3CCC(NC(=O)Nc4cccc(C(C)=O)c4)C3)n2)cc(OC)c1OC (stereo not drawn) [GSK1379753],83%
14,CN1CCN(CCCNc2nccc(-c3c(-c4ccc(F)cc4)nn4cc(C(F)(F)F)ccc34)n2)CC1 [GW621581],0%
15,c1ccc(-c2cnc3nccnn23)cc1 [AH20685],0%
16,Cc1ccc(C(=O)N2CC[C@@H](O)C2)cc1-n1c(C)cc(OCc2ccc(F)cc2F)c(Br)c1=O,19%
17,C[C@@H](Oc1cc(-n2cnc3cc(-c4ccnc(NCCS(C)(=O)=O)c4)ccc32)sc1C(N)=O)c1ccccc1Cl [GSK907232],27%
18,Cl.c1ccc(-c2ccc3c(Nc4ccc5[nH]ncc5c4)ccnc3c2)nc1 [GW440137],30%
19,Oc1cc(Nc2ccnc3cc(I)ccc23)ccc1F [GW552771],0%

row,Structure (SMILES),%Inh
1,Nc1n[nH]c2cnc(-c3ccccc3)cc12 [SB-642124],45%
2,COc1cc(Nc2nccc(N3CCC(NC(=O)c4cc5ccccc5s4)C3)n2)cc(OC)c1OC (stereo not drawn) [GSK1379760],10%
3,C[C@@H]1CC[C@@H](C(=O)Nc2ccccc2)CN1c1cc(-c2ccc3c(N)n[nH]c3c2)nc(N)n1 [GSK2286062],8%
4,Nc1ncc(-c2cccnc2)c2scc(-c3ccc4c(c3)CCN4C(=O)Cc3ccccc3)c12 [GSK683281],4%
5,Cc1ccc(F)c(C(=O)Nc2cccc(-c3nn4ccccc4c3-c3ccnc(Nc4cccc(F)c4)n3)c2)c1F [GSK361061],5%
6,O=C(Nc1cccc(-c2nn3ncccc3c2-c2ccnc(Nc3ccccc3)n2)c1)c1c(F)cccc1F [GSK198271],7%
7,CC(C)c1nc(-c2cccc(NS(=O)(=O)c3c(F)cccc3F)c2F)c(-c2ccnc(Nc3ccc(N4CCOCC4)nc3)n2)s1 [GSK2008607],46%
8,COc1cc(Nc2ncc3c(C)nc(-c4cc5ccccc5[nH]4)n3n2)cc(OC)c1OC [GW869516],86%
9,COCCOCCOc1cc2ncc3c4ccc(C#N)cc4[nH]c3c2cc1OC,11%
10,O=C(O)C(F)(F)F.O=C(O)C(F)(F)F.O=c1[nH]ccc2nc(N[C@@H]3CCCNC3)nc(Nc3ccc(S(=O)(=O)N4CCOCC4)cc3)c12 [GSK2177277],99.3%
11,Cc1cccc(Nc2nc(N[C@H]3CCNC3)ncc2C(N)=O)c1.Cl [GSK2197149],12%
12,COc1cc(Nc2nccc(-c3c(-c4cccc(NC(=O)c5c(F)cccc5F)c4)nn4ncccc34)n2)cc(OC)c1OC [GSK327238],67%
13,O=C(Nc1n[nH]c2cc(-c3ccoc3)ccc12)C1CC1 [SB-738481],21%
14,O=C(Nc1cccc(-c2nn3ccccc3c2-c2ccnc(Nc3cccc(C(F)(F)F)c3)n2)c1)c1c(F)cccc1F [GSK292658],0%
15,COC(=O)Nc1nc2ccc(Oc3ccc(NC(=O)Nc4cc(C(F)(F)F)ccc4F)cc3)cc2n1C.Cl [GW692089],0%
16,Fc1ccc(-c2ncn(C3CCNCC3)c2-c2ccnc(Oc3ccc(-c4ccccc4)cc3)n2)cc1 [SB-245391],14%
17,COc1cc(Nc2nccc(-c3c(-c4cccc(NC(=O)c5c(F)cccc5F)c4)nn4ccccc34)n2)cc(OC)c1OC [GSK323521],15%
18,O=C(Nc1cccc(-c2nn3ccccc3c2-c2ccnc(Nc3cccc(F)c3)n2)c1)c1c(F)ccc(F)c1Cl [GSK357952],0%
